Test results reported in PubChem BioAssay AID662 (National Center for Advancing Translational Sciences (NCATS), 2007).
Hit rate of the full screen: of about 71,000 compounds, about 1,800 (2.5%) were called active. Another 26% or so got no clear call; they are omitted. What follows is part of a selection rich in actives, with near analogues and random picks from the rest. A number with no mark means an inactive call. Calls follow the shape of the dose curve; as a rule, active = well fitted activation curve with a large enough effect in the signal ratio, with a control signal flat (not every such curve was filed as active); inconclusive = small, poorly fitted or top-dose-only effect, or effect the other way, or a change in a side signal; inactive = flat fitted curve, though single readings scatter; the % refers to the signal ratio.

Test: Cell signaling CRE-BLA (Fsk stim); as to activity change, negative = inhibition: % of control where 0% means no effect
Conditions: CHO CRE-bla reporter (cAMP response element driving beta-lactamase), forskolin EC10, beta-lactamase ratio; series mostly up to 38.2 µM; activity change, negative = inhibition: at the top concentration
Description: NIH Molecular Libraries Screening Centers Network [MLSCN]
NIH Chemical Genomics Center [NCGC]
Assay Provider: Marshall W. Nirenberg, U.S. National heart lung & blood institute
Memories persist for different lengths of time, from seconds or minutes to a lifetime. There are two kinds of memory: short-term memory (STM) and long-term memory (LTM). STM lasts for minutes to hours, which maybe mediated by modifications of molecules involved in synaptic functions. LTM lasts for days or longer, and may be due to the formation of new synapses or restructuring of existing synapses. LTM, but not STM, requires gene transcription and synthesis of proteins. CREB (cyclic-AMP Responsive Element Binding Protein) is one of the candidates plays an important role for enhancement of some types of LTM. CREB, a family of transcription factors, regulates the transcription of genes containing cAMP Responsive Elements (CRE). CRE is a nucleotide sequence often found in the promoter regions of genes that are binding sites for CREB.
Using a beta-lactamase reporter-gene under control of cAMP responsive element, a cell-based assay [CellSensor(TM) CRE-bla CHO developed by Invitrogen Corp.] was used to measure forskolin-induced signaling. Library compounds were measured for their ability to modulate positively or negatively the action of EC10 NKH 477, a water soluble forskolin, on reporter gene activity. Compounds were screened in a titration series in 1536-well format. Positive and negative modulators were identified based on the AC50 values derived from the screening data.
NCGC Assay Protocol Summary
2000 cells/5uL in Opti-MEM medium containing 0.5% dialyzed FBS, 0.1 mM NEAA, 1 mM sodium pyruvate and 10 mM HEPES was dispensed into 1536-well plates and cells were cultured at 37 degrees Celsius overnight. […] And then the plates were incubated at 37 degrees Celsius for 3 hours. 1 uL of CCF4-dye mixture was added to each well. After incubated at room temperature for 2 hours the plates were measured on an EnVision plate reader at Excitation 405nm, Emission1=460nm and Emission 2=530nm. The %Activity was determined from the ratio of 460nm/530nm.
Keywords: NIH Roadmap, MLSCN, MLSMR, qHTS, NCGC, CRE, beta-lactamase reporter-gene assay.
Potency is read from the fitted curve at half-maximal effect.

Row | Structure (SMILES) | Potency | activity change, negative = inhibition [%]
1 | C/C(=C\C(=O)c1ccc(Br)cc1)N1CCCCC1 | – | -14.2
2 | COc1cc2c(cc1OC)C(c1ccc(C)o1)CC(=O)N2 (stereo unspecified) | – | 17.5
3 | COC(=O)c1ccc(OC(=O)c2nn(C)cc2Cl)c(OC)c1 | – | -4.06
4 | Cc1c(C)c2c(c(C)c1O)CC[C@@](C)(CN1CCN(c3cc(N4CCCC4)nc(N4CCCC4)n3)CC1)O2 | – | -4.36
5 | CCOc1cccc(-c2nnc3sc(COc4ccc(OC)cc4)nn23)c1 | – | 26.2
6 | COc1cccc(Nc2ncc3ncc(=O)n(C4CC4)c3n2)c1 | – | 5.13
7 | Cc1ccc(C(=O)OCC(=O)NCc2ccc3c(c2)OCO3)s1 | – | -8.63
8 | CC/C=C/C/C=C/C/C=C/CCCCCCCC(=O)OCC | – | 7.6
9 | COC(=O)[C@@]1(Cc2ccc(OC)cc2)[C@H]2c3cc(C(=O)N4CCCC4)n(Cc4ccc(OC(F)(F)F)cc4)c3C[C@H]2CN1C(=O)c1ccccc1 | – | -3.5
10 | CCOCC(=O)Nc1sc2c(c1C(=O)OCC)CCCC2 | 10 µM (active) | –
11 | COC(=O)[C@@]1(Cc2ccc(OC)cc2)[C@H]2c3cc(C(=O)N4CCCC4)n(Cc4ccc(C(F)(F)F)nc4)c3C[C@H]2CN1C(=O)c1ccccc1 | – | -23.5
12 | COc1ccc(C(=O)n2nc(-c3ccc(Cl)cc3)nc2N)cc1OC | 2 µM (active) | –
13 | COc1ccccc1-c1nnc(SCC(=O)Nc2cc(C)on2)o1 | – | -0.278
14 | CCOC(=O)NCc1ccc2c(c1)OCO2 | – | -2.53
15 | Nc1nnc(C2CCCC2)s1 | – | 3.27
16 | C#CCNc1nc(C(C)C)nc2c1nnn2Cc1ccccc1F | 10 µM (active) | –

Row | Structure (SMILES) | Potency | activity change, negative = inhibition [%]
17 | CCN(CC)CCCCn1c(-c2ccccc2)nc2c(N3CCOCC3)nc(C)nc21 | – | 2.26
18 | CC(C)(C)[Si](OCC[C@@H]1C[C@@]1(C)[C@@H](NP(=O)(c1ccccc1)c1ccccc1)c1ccccc1)(c1ccccc1)c1ccccc1 | – | 19
19 | COc1ccc(CCN=C2SCC(=O)N2C)cc1OC | – | 9.19
20 | CCC[C@@H]1C[C@@]1(CCC)C(NC(=O)c1ccc(-c2ccccc2)cc1)c1cccc(Cl)c1 (stereo partly specified) | – | 15.6
21 | CCOc1ccc2cc(C#N)c(SCC(=O)OC)nc2c1 | inactive | –
22 | CC(=O)NC(C)(C)C1CC=C(C)/C(=N\O)C1 (stereo unspecified) | – | -6.01
23 | CCOC(=O)c1c(NC(=O)c2cccs2)sc(C)c1C | 2.51 µM (active) | –
24 | O=C(CN1CCN(C2CCCCC2)CC1)Nc1ccccc1N1CCCCC1 | – | -15.5
25 | CC1OC2C(OC1C)N(S(C)(=O)=O)CCN2S(C)(=O)=O (stereo unspecified) | – | -1.57
26 | Cn1c(CNC(=O)C(C)(C)C)nc2ccccc21 | – | 4.87
27 | O=C1C(c2[nH]c3ccccc3c2O)=Nc2ccccc21 | – | -11.5
28 | CCc1ccc(N(CC)c2ncnc3nc[nH]c23)cc1 | – | -5.12
29 | CC(C)OC(=O)CN1C(=O)c2ccccc2C1=O | – | -2.74
30 | CC(=O)c1ccc(Oc2cc(C)nc(-n3nc(C)cc3C)n2)cc1 | 7.94 µM (active) | –
31 | Cc1c(NC(=O)Nc2ccccc2Cl)sc(=S)n1C | inactive | –
